# Measured values as given in PubChem BioAssay AID933 (National Center for Advancing Translational Sciences (NCATS), 2007).
# Inconclusive results are not listed. A call without a number means that no potency is given here. Values without a mark were called inactive. Activity calls are given as the source filed them. Calls come from the whole dose curve; as a rule, active = well fitted activation curve with a large enough effect in the signal ratio, with a control signal flat; inconclusive = small, poorly fitted or top-dose-only effect, or a change in a side signal; inactive = flat fitted curve, though single readings scatter; the % refers to the signal ratio.
# Target: Thyrotropin receptor (Homo sapiens) (UniProt P16473)
# Assay: Secondary Concentration-Response Assay for Agonists of the Thyroid Stimulating Hormone Receptor: HTRF Activity Detection
# Settings: HEK293-TSHR cells, cAMP HTRF ratio, 30 min; series mostly up to 91.7 µM
# In short: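 cAMP accumulation was detected by antibody-based HTRF, excitation 330 nm, emissions 615 and 660 nm. Compounds acted for 30 min at room temperature on stably TSHR-transfected HEK 293 cells, with phosphodiesterase inhibitor RO 20-1724 (100 uM) in the medium.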
# Potency is the fitted concentration of half-maximal effect.
# Thyrotropin receptor (Homo sapiens), sequence (P16473 whole entry, looked up): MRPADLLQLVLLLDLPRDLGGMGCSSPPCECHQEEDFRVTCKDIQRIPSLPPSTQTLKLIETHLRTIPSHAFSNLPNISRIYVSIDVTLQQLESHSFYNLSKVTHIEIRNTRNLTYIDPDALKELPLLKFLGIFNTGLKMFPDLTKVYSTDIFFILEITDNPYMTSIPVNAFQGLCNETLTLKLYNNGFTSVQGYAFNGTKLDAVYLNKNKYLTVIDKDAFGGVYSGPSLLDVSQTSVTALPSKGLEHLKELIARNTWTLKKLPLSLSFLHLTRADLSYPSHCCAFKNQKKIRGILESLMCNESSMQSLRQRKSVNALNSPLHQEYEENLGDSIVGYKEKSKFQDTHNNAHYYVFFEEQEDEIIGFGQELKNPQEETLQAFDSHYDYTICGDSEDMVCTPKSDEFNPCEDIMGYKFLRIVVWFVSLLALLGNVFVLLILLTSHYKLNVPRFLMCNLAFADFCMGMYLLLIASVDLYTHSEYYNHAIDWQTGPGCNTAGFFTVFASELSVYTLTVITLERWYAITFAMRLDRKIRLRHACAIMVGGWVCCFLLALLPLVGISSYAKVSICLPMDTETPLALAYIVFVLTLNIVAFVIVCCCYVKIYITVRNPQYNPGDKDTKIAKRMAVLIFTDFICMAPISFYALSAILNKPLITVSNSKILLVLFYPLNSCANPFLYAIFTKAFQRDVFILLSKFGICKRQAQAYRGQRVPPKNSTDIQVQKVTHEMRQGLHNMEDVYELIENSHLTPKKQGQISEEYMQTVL
Compound,Potency,activation
COc1ccc(C2Nc3ccccc3C(=O)N2Cc2ccco2)cc1COc1ccc(F)cc1 (stereo unspecified),inactive,
COc1ccc(C2Nc3ccccc3C(=O)N2Cc2ccc(Cl)cc2)cc1COc1ccc(NC(C)=O)cc1 (stereo unspecified),3.16 µM (active),
COc1ccc(C2Nc3ccccc3C(=O)N2c2ccccc2)cc1Cn1cc([N+](=O)[O-])cn1 (stereo unspecified),inactive,
COc1ccc(C2Nc3ccccc3C(=O)N2CCCN(C)C)cc1COc1ccc(NC(C)=O)cc1 (stereo unspecified),inactive,
CCCN1C(=O)c2ccccc2NC1c1ccc(OC)cc1OC (stereo unspecified),inactive,
O=C1c2ccccc2NC(c2ccccc2O)N1Cc1ccccc1 (stereo unspecified),inactive,
NC(=O)c1nsc(C(=O)N(CC(=O)NCc2ccc3c(c2)OCO3)C2CCCC2)c1N,inactive,
O=C1c2ccccc2NC(c2cc(Br)c3c(c2)OCO3)N1Cc1ccco1 (stereo unspecified),inactive,
COc1ccc(C2Nc3ccccc3C(=O)N2Cc2ccccc2)cc1COc1ccc(NC(=O)c2ccccc2)cc1 (stereo unspecified),inactive,
N#Cc1ccc(C(=O)N(Cc2ccco2)Cc2cccs2)cc1,inactive,
COC(=O)CNC(=O)C12CC3(C)CC(C)(CC(C)(C3)C1)C2,,0.274% [at 0.00035 µM]
COc1ccc(-c2nc3ccc(NC(=O)COC(C)=O)cc3c(=O)n2Cc2ccccc2)cc1COc1ccc(NC(C)=O)cc1,inactive,
CCN(c1ccccc1)S(=O)(=O)c1ccc(Oc2ccc(-n3ccnc3)cc2)nc1,,0.254% [at 0.00035 µM]
C=C(C)Cn1c(-c2ccccc2)nc2ccccc21,,0.0214% [at 0.00035 µM]
COc1ccc(C2Nc3ccccc3C(=O)N2Cc2ccco2)cc1COc1cccc(NC(C)=O)c1 (stereo unspecified),inactive,
CC(=O)Nc1ccc(C2Nc3ccccc3C(=O)N2C2CCCCC2)cc1 (stereo unspecified),inactive,
CC1CCN(S(=O)(=O)c2cccc(C(=O)Nc3ccccn3)c2)CC1,,0.1% [at 0.00035 µM]
O=C(Nc1ccccn1)NC12CC3CC(CC(C3)C1)C2,,0.487% [at 0.00035 µM]

Compound,Potency,activation
COc1ccc(C(=O)N(Cc2ccco2)Cc2cccs2)c(O)c1,50.1 µM (active),
COc1cccc(-c2nc(SC)nc3sc(C(=O)NC(C)(C)C)c(N)c23)c1,inactive,
COC(=O)c1cc(C(=O)OC)cc(N2C(=O)CC(Sc3nc(C)cc(C)n3)C2=O)c1 (stereo unspecified),,-0.898% [at 0.00035 µM]
COc1ccc(C2Nc3ccccc3C(=O)N2c2ccc(Cl)cc2)cc1Cn1cc([N+](=O)[O-])cn1 (stereo unspecified),inactive,
COc1ccc(C2Nc3ccccc3C(=O)N2Cc2cccc(Cl)c2)cc1COc1ccc(NC(C)=O)cc1 (stereo unspecified),2.82 µM (active),
COc1ccc(C2Nc3ccccc3C(=O)N2Cc2ccco2)cc1COc1ccccc1F (stereo unspecified),inactive,
COc1cccc(C(c2nnnn2Cc2ccccc2)N2CCN(C(=O)c3ccco3)CC2)c1OC (stereo unspecified),,0.497% [at 0.00035 µM]
COc1ccc(C2Nc3ccccc3C(=O)N2Cc2ccccc2)cc1Cn1nnc2ccccc21 (stereo unspecified),inactive,
CCCCN1C(=O)c2ccccc2NC1c1ccc(OC)c(COc2ccc(NC(C)=O)cc2)c1 (stereo unspecified),20 µM (active),
O=C1c2ccccc2NC(c2ccc3c(c2)OCCO3)N1c1ccc2c(c1)OCCO2 (stereo unspecified),inactive,
O=C1c2ccccc2NC(c2cccc(O)c2)N1Cc1ccco1 (stereo unspecified),inactive,
O=C1C2C3CCCC3=C3CCCC3C2C(=O)N1c1ccc(F)cc1 (stereo unspecified),inactive,
CCN(CC)CCN1C(=O)c2ccccc2NC1c1cc(OC)c(OC)c(OC)c1 (stereo unspecified),inactive,
CC1(C)c2ccccc2N2CC(=O)NC21/C=C/c1ccco1 (stereo unspecified),,1.29% [at 0.00035 µM]
O=C(CN1C(=O)NC2(CCCCC2)C1=O)NCCC1=CCCCC1,,1.34% [at 0.00035 µM]
O=C1CC(c2ccco2)CC2=C1C(c1ccc(O)cc1)n1nc(C(F)(F)F)nc1N2 (stereo unspecified),inactive,
CCC(C)(C)n1nnnc1CN(Cc1ccco1)Cc1cc2cc3c(cc2[nH]c1=O)OCO3,,0.108% [at 0.00035 µM]
CC1(C)CC(=O)C2=C(C1)OC(N)=C(C#N)C2CCc1ccccc1 (stereo unspecified),,-0.482% [at 0.00035 µM]
